According to PubChem BioAssay AID1851 (National Center for Advancing Translational Sciences (NCATS), 2009):
In all, about 16,000 compounds went through this assay and about 5,800 (36%) were called active. Inconclusive results (about 23%) are left out. This is one part of the list. Unmarked numbers belong to inactive results. The call rests on the fitted dose curve; in most records, active means well fitted curve in the direction sought with a large enough effect; inconclusive means small, poorly fitted or top-dose-only effect, or effect the other way; inactive means no such curve, though single readings can be large or run the other way.
On the % scale 0 is the no-effect control and ±100 the full control effect.

The molecules below were run against Cytochrome P450 2C19 (Homo sapiens) (UniProt P33261) (assay: Cytochrome panel assay with activity outcomes). Settings: recombinant CYP, pro-luciferin dealkylation, luminescence, p450-cyp2c19; series mostly up to 57.1 µM; activity, negative = inhibition: at the top concentration.
Chain of Cytochrome P450 2C19 (Homo sapiens) (P33261 whole entry, looked up): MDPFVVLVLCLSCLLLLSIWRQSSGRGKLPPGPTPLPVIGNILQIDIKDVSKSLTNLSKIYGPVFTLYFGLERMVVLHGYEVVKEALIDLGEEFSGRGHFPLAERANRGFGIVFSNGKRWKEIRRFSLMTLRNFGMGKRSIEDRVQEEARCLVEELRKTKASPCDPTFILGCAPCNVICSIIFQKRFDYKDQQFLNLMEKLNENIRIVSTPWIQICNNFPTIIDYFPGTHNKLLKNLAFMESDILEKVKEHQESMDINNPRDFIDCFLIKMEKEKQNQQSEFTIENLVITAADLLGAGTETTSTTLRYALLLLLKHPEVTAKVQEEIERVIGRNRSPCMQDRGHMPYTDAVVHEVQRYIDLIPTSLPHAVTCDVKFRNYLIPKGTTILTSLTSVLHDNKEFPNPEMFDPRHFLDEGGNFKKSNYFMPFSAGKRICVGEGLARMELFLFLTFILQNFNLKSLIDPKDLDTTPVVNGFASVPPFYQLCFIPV
With `O=C(Nc1ccccc1)N(Cc1ccccc1)CC(O)C(F)(F)F` (stereo unspecified) the AC50 was 5.01 µM (active). For `O=C(CNC1CCCCCC1)Nc1ccccc1N1CCCCC1`, the AC50 was 4.47 µM (active). In the case of `Cn1cccc1C(=O)C(=O)Nc1cccc(Cl)c1Cl`, the AC50 is reported as 3.16 µM (active). `CCOC(=O)c1c(C(C)(C)C)oc2ccc(O)cc12` was tested, and the AC50 was 3.98 µM (active). With `N#C/C(=C\c1ccc(N2CCCC2)c([N+](=O)[O-])c1)c1nc2ccccc2[nH]1` the AC50 was 1 µM (active). `Fc1ccc(Nc2ccnc(-c3ccccc3C(F)(F)F)n2)cc1` was tested, and the AC50 was 10 µM (active). `O=C(c1cc(C(F)(F)F)cc(C(F)(F)F)c1)N1CCC2(CC1)CCN(c1ccncc1)CC2` was tested, and the “activity, negative = inhibition” value was -12%. In the case of `O=C(O)CNc1ccc(C(=O)O)cc1`, the “activity, negative = inhibition” value is reported as 21.5% [at 11.4 µM]. `Cc1ccccc1-n1c(=O)cc(N2CC(C)OC(C)C2)[nH]c1=O` (stereo unspecified) was tested, and the “activity, negative = inhibition” value was 3.85%. In the case of `CO[C@@H]1COC(=O)[C@H](COCc2ccccc2)NC(=O)C/C=C\[C@@H](C)[C@H](OC)COC(=O)[C@@H](C)NC(=O)C/C=C\[C@H]1C`, the activity, negative = inhibition is reported as 5.67% [at 11.4 µM]. In the case of `CCN(CC)c1nc(Nc2ccccc2)nc(Oc2ccc(C(=O)OC)cc2)n1`, the AC50 is reported as 7.94 µM (active). `CC(=O)N[C@H](c1ccccc1)[C@@]1(C)C[C@@H]1[C@@H](C)C(=O)Nc1ccc2ccccc2c1` was tested, and the AC50 was 5.01 µM (active). `CNc1cc(-c2ccccc2C(F)(F)F)ncn1` was tested, and the “activity, negative = inhibition” value was -43.7%. In the case of `CCCOc1ccc(C(=O)NNC(=S)NC(=O)c2cc(-c3ccccc3)nc3ccccc23)cc1`, the “activity, negative = inhibition” value is reported as -21.5%. With `Cc1ccccc1OCCCn1c(=O)sc2ccccc21` the AC50 was 1 µM (active). For `Cc1ccc(S(=O)(=O)N(Cc2ccccc2)c2ccccc2C(=O)NCc2ccco2)cc1`, the AC50 was 3.55 µM (active). `Cc1ccccc1CN1C2=NCCN2C(=O)C2=C1CCN(Cc1ccccc1)C2` showed an activity, negative = inhibition of 10.2% [at 11.4 µM]. For `O=c1cc(-c2ccccc2)oc2cc(O)cc(O)c12`, the AC50 was 0.794 µM (active). `COc1cc([C@@H](O)CO)ccc1OS(=O)(=O)O` was tested, and the “activity, negative = inhibition” value was -27.9%. With `CC(C)NC(=O)N1CCC2(CC1)CCN(C(=O)c1cccc(F)c1)CC2` the “activity, negative = inhibition” value was 0.929%. For `Cn1cccc1C(=O)N1CCC2(CCN(Cc3nccs3)CC2)CC1`, the “activity, negative = inhibition” value was -0.0178%. With `Cc1oc(-c2ccccc2F)nc1CSCC(=O)NCc1ccc2c(c1)OCO2` the AC50 was 1.78 µM (active). In the case of `CO[C@@H]1/C=C\CC(=O)N[C@@H](C)C(=O)OC[C@@H](OC)[C@H](C)/C=C\CC(=O)OC[C@H]1C`, the activity, negative = inhibition is reported as -30.6% [at 11.4 µM]. In the case of `CNCCCCCCCCSc1nc(C(C)C)ccc1C(=O)c1cccs1`, the AC50 is reported as 15.8 µM (active). In the case of `N.N.O=C(O)C1(C(=O)O)CCC1.[Pt]`, the AC50 is reported as 3.98 µM (active). For `CNC(=O)[C@H](C)[C@@H]1C[C@@]1(C)[C@@H](NC(=O)OCc1ccccc1)c1ccccc1`, the AC50 was 0.631 µM (active). In the case of `CCNc1ncc2ncc(=O)n(C[C@H]3CCCO3)c2n1`, the “activity, negative = inhibition” value is reported as 13.9%. For `COCC(=O)N1CCC2(CC1)CCN(C(=O)Nc1ccc(OC)cc1)CC2`, the “activity, negative = inhibition” value was -5.31%. In the case of `COc1cc(OC)c(C#N)c(S(=O)(=O)Cc2ccccc2)c1`, the AC50 is reported as 1.26 µM (active). In the case of `CN(Cc1ccco1)c1ncncc1-c1cccnc1`, the AC50 is reported as 10 µM (active). `COc1ccc(C(=O)NC2(C(F)(F)F)C(=O)Nc3c2c(=O)[nH]c(=O)n3CCc2ccc(OC)c(OC)c2)cc1` (stereo unspecified) was tested, and the AC50 was “inactive”. For `CCOC(=O)C1=C(C)NC(C)=C(C(=O)OC)[C@@H]1c1cccc([N+](=O)[O-])c1`, the AC50 was 0.126 µM (active). `COC(=O)N1CCC2(CCCN(c3ccc(-c4ccccc4)cc3)C2)CC1` was tested, and the “activity, negative = inhibition” value was -24.4%. `[N-]=[N+]=Nc1ccc(C(=O)CSC[C@@H](NC(=O)CC[C@@H](N)C(=O)O)C(=O)NCC(=O)O)cc1` was tested, and the “activity, negative = inhibition” value was -17.4%. For `CCOc1ccc(N2C(=O)/C(=C/c3cccs3)N(CC(=O)OC)C2=S)cc1`, the “activity, negative = inhibition” value was -17.3%. `COc1ncc2ncc(=O)n(CCC#N)c2n1` was tested, and the “activity, negative = inhibition” value was 5.25%. For `Brc1ccc(-c2nnc(-c3cccc(Br)c3)o2)cc1`, the “activity, negative = inhibition” value was -11.7%. In the case of `CCN(CC)C(=O)Cn1cnc([N+](=O)[O-])n1`, the “activity, negative = inhibition” value is reported as -10.4%. `Cc1n[nH]c(=O)nc1NCc1ccccc1Cl` was tested, and the AC50 was 28.2 µM (active). In the case of `CC(C)CC(C(=O)NCC1CCCO1)N(C(=O)Cn1nnc(-c2ccc(F)cc2)n1)c1ccccc1F` (stereo unspecified), the AC50 is reported as 25.1 µM (active). `CC(=O)O[C@]1(C(C)=O)CC[C@@H]2[C@@H]3C=C(C)C4=CC(=O)CC[C@@]4(C)[C@H]3CC[C@]21C` showed an activity, negative = inhibition of -8.41% [at 25.6 µM]. With `Nc1nc(-c2ccccc2)c(-c2ccccc2)s1` the AC50 was 8.91 µM (active). In the case of `COC(=O)c1ccccc1OCC(=O)N1CCN(c2ccc(OC)cc2)CC1`, the AC50 is reported as 14.1 µM (active). For `Cc1cc(NC(=O)NC(=O)c2ccc(F)cc2F)n[nH]1`, the AC50 was 11.2 µM (active). `N[C@@H]1[C@@H]2[C@@H]3C[C@H]4N(CC[C@@]14C(=O)C(=O)O)CC3=CCO[C@@H]2CC(=O)O` gave an activity, negative = inhibition of -13.5% [at 11.4 µM]. In the case of `CC(C)NC(=O)CC(=O)N/N=C/c1ccc(F)cc1`, the “activity, negative = inhibition” value is reported as 23%.
